The source of these data is PubChem BioAssay (NCATS).

Assay [1] addresses Mitogen-activated protein kinase 10 (Mus musculus) (UniProt Q61831). The assay can be described thus: JNK3 AlphaScreen Assay (AID 530; active = well fitted curve in either direction with a large enough effect, not every such curve was filed as active;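 note: kinase came from lysate of stimulated human HepG2 cells; signal reports phosphorylation of biotinylated GST-cJun 1-79 at Ser73 with 10 µM ATP; % is set by controls: 0 for no effect and ±100 for the full control effect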). Conditions: JNK3 lysate, c-Jun phosphorylation; series mostly up to 57.1 µM. In a few lines: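 Pre-activated (IL-1β/TNFα) JNK3 in HepG2 lysates phosphorylates biotin-GST-cJun(1-79), 10 uM ATP; anti-phospho-cJun(Ser73) AlphaScreen read at room temperature, pH 7.6 Tris buffer. Compounds pre-incubated 15 min as titrations.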
For orientation: In Alpha technology, singlet oxygen from a donor bead excites a nearby acceptor bead.

Assay [2] is described as follows: Cell Viability - N2a (AID 540).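 Note: plate controls were DMSO alone for no effect and tamoxifen control for full effect; nearly all actives have a fitted effect of over 45% in size.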 To be noted: N2a mouse neuroblastoma cell viability; series mostly up to 92.2 µM. In a few lines: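 Mouse neuroblastoma N2a cells, 1500/well, exposed to compounds 40 h at 37 °C in complete medium. Viability measured as cellular ATP by CellTiter-Glo luminescence; AC50 from Hill fits of concentration-response.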
Assay [3] in a line: Cell Viability - NIH 3T3 (AID 541).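 Note: plate controls were DMSO alone for no effect and tamoxifen positive control for full effect; nearly all actives have a fitted effect of over 25% in size.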 Conditions: NIH 3T3 cell viability, qHTS; series mostly up to 92.2 µM. In a few lines:
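Mouse NIH 3T3 fibroblasts, 1000 cells/well, rested 5 hr at 37 °C, then exposed to compound for 40 hr at 37 °C in complete medium. Viability read as intracellular ATP by CellTiter-Glo luminescence; AC50 from Hill-equation fits of concentration-response data.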
For orientation: qHTS replaces the single test concentration by a dilution series.

Assay [4] can be described thus: Cell Viability - HUV-EC-C (AID 542). Note: % is set by controls: 0 for no effect and ±100 for the full control effect; nearly all actives have a fitted effect of over 35% in size. To be noted: HUV-EC-C endothelial cell viability, qHTS; series mostly up to 92.2 µM. The method in brief: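 HUV-EC-C human vascular endothelial cells, 1000/well, exposed to compound for 40 hr at 37 °C in complete medium. Intracellular ATP was read by CellTiter-Glo luminescence. AC50 came from Hill-equation fits of concentration-response data.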

Assay [5] is described as follows: Cell Viability - H-4-II-E (AID 543). Note: % is set by controls: 0 for no effect and ±100 for the full control effect; nearly all actives have a fitted effect of over 35% in size. Conditions: H-4-II-E rat hepatoma viability; series mostly up to 92.2 µM. The method in brief:
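Rat hepatoma H-4-II-E cells, 1500 per well, treated 40 h at 37 °C in complete medium. Cellular ATP read by CellTiter-Glo luminescence; AC50 from Hill fits of concentration-response.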

The nature of assay [6]: Cell Viability - SH-SY5Y (AID 544). Note: nearly all actives have a fitted effect of over 55% in size. To be noted: SH-SY5Y neuroblastoma cell viability; series mostly up to 92.2 µM. The method in brief:
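SH-SY5Y human neuroblastoma cells (1500/well) incubated 5 h, then compound-treated 40 h at 37 °C in complete medium. Viability read as intracellular ATP by CellTiter-Glo luminescence after 20 min; AC50 from Hill-equation fits of qHTS concentration-response.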

Assay [7] can be described thus: Cell Viability - Renal Proximal Tubule (AID 545). Note: nearly all actives have a fitted effect of over 40% in size. Conditions: renal proximal tubule cells viability, primary cells of rat origin; series mostly up to 91.7 µM. The method in brief:
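Viability taken as intracellular ATP (CellTiter-Glo luminescence) after 40 hr, 37 °C compound treatment of primary proximal tubule cells from rat kidney, 1000 cells/well; Hill-equation fits of qHTS concentration-response data gave AC50.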

Assay [8] can be described thus: Cell Viability - Mesenchymal (AID 546).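 Note: cells exposed to compound for 40 hours before reading.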 Conditions: mesenchymal cells viability, qHTS; series mostly up to 91.7 µM. The method in brief: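 Human kidney mesenchymal cells from normal renal glomeruli, 1000 cells/well, rested 5 hr at 37 °C, then treated 40 hr at 37 °C in complete medium. Cellular ATP read by CellTiter-Glo luminescence; AC50 from Hill-equation fits.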

The nature of assay [9]: Cellular Toxicity (caspase-3) HepG2 (AID 654).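 Note: cells exposed to compound for 16 hours before reading; 0% = DMSO alone and 100% = caspase signal from 100 µM tamoxifen.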 Conditions: HepG2 caspase-3 activation, luminescence, 0% = DMSO only, 100% = tamoxifen; series mostly up to 92.2 µM. The method in brief:
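HepG2 cells (1500/well) were treated 16 h at 37 °C in complete medium, then caspase 3/7 activity was read by Caspase-Glo luminescence. Data were normalized to DMSO and 100 uM tamoxifen; AC50 came from Hill-equation fits of qHTS concentration-response.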

Assay [10] in a line: Cellular Toxicity (caspase-3) Jurkat (AID 655).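 Note: cells exposed to compound for 16 h at 37 °C before reading.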 Conditions: Jurkat caspase-3 activation, luminescence, DMSO = 0%, tamoxifen = 100%; at 92.2 µM (top of the series). In a few lines: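 Luminescent Caspase-Glo 3/7 read-out (20 min, room temperature) after 16 h compound treatment at 37 C of 5000 Jurkat cells per well. AC50 derived by Hill-equation fitting, scaled between DMSO basal and 100 uM tamoxifen stimulation.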

Assay [11] in a line: Cellular Toxicity (caspase-3) HUV-EC-C (AID 656). Conditions: HUV-EC-C cells, caspase-3 activation (apoptosis), vehicle = 0, 100 µM tamoxifen = 100%; series mostly up to 92.2 µM. The method in brief: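 Luminescent Caspase-Glo 3/7 readout after 16 h, 37 °C compound exposure of HUV-EC-C endothelial cells, 1000 per well, complete medium. AC50 derived by Hill fitting, with DMSO as baseline and 100 uM tamoxifen as full activation.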

Assay [12] can be described thus: Cellular Toxicity (caspase-3) SHSY5Y (AID 657). To be noted: SH-SY5Y caspase-3 activation, DMSO zero, 10 µM staurosporine = 100%; series mostly up to 91.7 µM. In a few lines:
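Luminescent Caspase-Glo 3/7 read-out, 1 hr room temperature, follows 16 hours of compound treatment of SH-SY5Y cells at 37 °C. Normalization: DMSO basal, 10 uM staurosporine as 100%; AC50 values from Hill-equation concentration-response fits.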

The nature of assay [13]: Cellular Toxicity (caspase-3) BJ (AID 658). To be noted: BJ fibroblasts, luminescence, normalized: DMSO 0%, staurosporine 100%; series mostly up to 91.7 µM. The method in brief:
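BJ human foreskin fibroblasts, 1000 cells/well, treated 16 hours at 37 °C in complete medium; caspase 3/7 activity by Caspase-Glo luminescence after 1 hr at room temperature. Normalized to DMSO and 10 uM staurosporine; AC50 from Hill fits.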

The nature of assay [14]: Cellular Toxicity (caspase-3) MRC-5 (AID 659). Conditions: MRC-5 cells, luminescence, normalized: DMSO 0%, 10 µM staurosporine 100%; series mostly up to 91.7 µM. The method in brief: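 MRC-5 human normal lung fibroblasts, 1500 cells/well, treated 16 h at 37 °C in complete medium. Caspase 3/7 measured by Caspase-Glo luminescence after 1 h at room temperature. Normalized to DMSO and 10 uM staurosporine; AC50 from Hill fit.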

A short description of assay [15]: Cellular Toxicity (caspase-3) Mesangial (AID 660).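 Note: cells exposed to compound for 16 h before the caspase read.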 Conditions: mesangial cells, normalized: DMSO 0%, 100 µM tamoxifen 100%; series mostly up to 91.7 µM. In a few lines: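 Human renal glomerular mesangial cells, 1000/well, 5 h at 37 C before 16 h compound treatment. Caspase-Glo 3/7 luminescence after 20 min; normalized to DMSO and 100 uM tamoxifen, AC50 from Hill fit.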

Assay [16] can be described thus: Cellular Toxicity (caspase-3) SK-N-SH (AID 661). To be noted: SK-N-SH caspase-3 activation, qHTS, DMSO as zero, staurosporine as full; series mostly up to 91.7 µM. The method in brief: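 Human SK-N-SH neuroblastoma cells, 1500/well, were exposed to compounds for 16 hours at 37 °C. Caspase-Glo 3/7 luminescence was normalized to DMSO (basal) and 10 uM staurosporine (100%), and AC50 came from a Hill fit.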

Assay [17] is described as follows: Stat Signaling Pathway (AID 446; active = well fitted curve in either direction with a large enough effect, not every such curve was filed as active;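 note: ME-180 cervical cancer cells given 40 pM IL-6 alongside compound; SIE-controlled beta-lactamase reporter measured as 460/530 nm FRET emission ratio; % is set by controls: 0 for no effect and ±100 for the full control effect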). Conditions: ME-180 SIE beta-lactamase reporter, IL-6 stimulated, 5 h; series mostly up to 17.2 µM. The method in brief: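 Reporter line: ME-180 cervical carcinoma, SIE-beta-lactamase. Treatment: compound with 40 pM IL-6, 5 hrs, 37 C, in low-serum OPTI-MEM with 10 mM HEPES pH 7.3. Detection: 460/530 nm fluorescence.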
Assay [18] deals with Glucocorticoid receptor (Homo sapiens) (UniProt P04150). Description: GR-EFC Redistribution (AID 451; calls by dose curve; note: potency is the fitted concentration of half-maximal effect). Conditions: CHO-K1 GR-EFC translocation, beta-gal luminescence, 2 h. In a few lines: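 CHO-K1 cells expressing nuclear EA and GR-ED fragments of b-gal; compounds titrated up to 46 uM final, 2 h at 37 C. GR nuclear translocation read as complemented b-gal luminescence after 1 h RT detection.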

Assay [19] has as its target 3',5'-cyclic-AMP phosphodiesterase 4B (Homo sapiens) (UniProt Q07343). Description: qHTS Assay for Inhibitors of PDE-IV (AID 607; active = well fitted activation curve with a large enough effect in the main read-out, with a control signal flat, not every such curve was filed as active; note: potency is the fitted concentration of half-maximal effect). Conditions: HEK293 ACTOne CNG channel cells, membrane potential fluorescence; series mostly up to 22.9 µM. In a few lines: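 Cell-based read-out of cAMP via a modified cyclic nucleotide-gated channel and membrane potential dye (535/590 nm) in HEK293 cells expressing PDE4 endogenously. Compounds tested up to 22.9 uM final; 100 uM RO 20-1724 reference.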

For assay [20], the target named is Glucocorticoid receptor (Homo sapiens) (UniProt P04150). The assay can be described thus: GR-GFP Redistribution (AID 450;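 active = compounds whose dose series gives a full or clear partial fitted curve of increased nuclear translocation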; note: potency is the fitted concentration of half-maximal effect). To be noted: U2OS GR-GFP nuclear translocation, laser cytometry, 2 h.

Values without a mark were called inactive. Results filed as inconclusive are left out. The source made the active and inactive calls. Unless noted, calls come from the whole dose curve; as a rule, active = well fitted curve in the direction sought with a large enough effect; inconclusive = small, poorly fitted or top-dose-only effect, or another doubt; inactive = no such curve, though single readings can be large; an effect the other way counts as inactive or inconclusive. Bounds are passed on as bounds.

3',5'-cyclic-AMP phosphodiesterase 4B (Homo sapiens), sequence (Q07343 whole entry, looked up): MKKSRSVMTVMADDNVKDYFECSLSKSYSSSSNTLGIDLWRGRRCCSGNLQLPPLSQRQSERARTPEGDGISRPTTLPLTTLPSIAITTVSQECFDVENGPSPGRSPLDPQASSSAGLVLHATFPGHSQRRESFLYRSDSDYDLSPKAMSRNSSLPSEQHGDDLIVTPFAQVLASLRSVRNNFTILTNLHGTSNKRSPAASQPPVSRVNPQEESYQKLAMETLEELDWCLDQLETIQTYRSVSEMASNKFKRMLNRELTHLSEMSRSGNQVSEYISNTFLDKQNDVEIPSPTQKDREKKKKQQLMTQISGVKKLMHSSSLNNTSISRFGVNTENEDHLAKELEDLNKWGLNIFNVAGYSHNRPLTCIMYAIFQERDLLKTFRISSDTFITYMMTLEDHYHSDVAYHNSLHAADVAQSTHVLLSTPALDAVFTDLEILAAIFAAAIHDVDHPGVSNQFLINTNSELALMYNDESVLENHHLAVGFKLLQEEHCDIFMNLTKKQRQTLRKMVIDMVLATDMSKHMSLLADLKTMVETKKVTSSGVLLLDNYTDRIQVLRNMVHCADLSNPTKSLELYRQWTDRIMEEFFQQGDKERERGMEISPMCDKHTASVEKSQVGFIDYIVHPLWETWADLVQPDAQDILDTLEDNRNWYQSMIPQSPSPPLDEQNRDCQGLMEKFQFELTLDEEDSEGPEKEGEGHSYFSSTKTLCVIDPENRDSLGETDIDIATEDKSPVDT
Glucocorticoid receptor (Homo sapiens), sequence (P04150 whole entry, looked up, the tested form may be a part): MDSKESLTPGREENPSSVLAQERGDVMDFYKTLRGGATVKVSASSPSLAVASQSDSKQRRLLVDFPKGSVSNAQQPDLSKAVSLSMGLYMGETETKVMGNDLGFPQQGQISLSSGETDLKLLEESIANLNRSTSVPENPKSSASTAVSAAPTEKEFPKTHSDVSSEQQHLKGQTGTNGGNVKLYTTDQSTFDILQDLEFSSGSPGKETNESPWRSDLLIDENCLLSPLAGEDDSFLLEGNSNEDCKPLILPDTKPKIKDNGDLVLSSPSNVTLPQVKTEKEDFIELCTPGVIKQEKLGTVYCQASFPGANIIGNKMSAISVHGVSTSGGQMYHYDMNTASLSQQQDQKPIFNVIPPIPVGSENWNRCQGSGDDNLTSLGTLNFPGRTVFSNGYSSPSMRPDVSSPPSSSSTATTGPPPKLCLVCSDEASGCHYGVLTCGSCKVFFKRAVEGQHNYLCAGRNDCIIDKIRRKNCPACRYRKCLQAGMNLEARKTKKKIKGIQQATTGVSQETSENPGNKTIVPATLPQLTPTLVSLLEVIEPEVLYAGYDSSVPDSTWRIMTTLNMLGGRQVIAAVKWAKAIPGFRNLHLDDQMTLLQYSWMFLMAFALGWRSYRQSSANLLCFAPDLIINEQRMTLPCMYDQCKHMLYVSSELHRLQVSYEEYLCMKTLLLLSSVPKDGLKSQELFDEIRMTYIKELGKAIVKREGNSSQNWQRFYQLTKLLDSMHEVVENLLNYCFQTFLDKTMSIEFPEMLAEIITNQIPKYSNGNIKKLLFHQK

As to `C=Cc1ccccc1`, the molecule was called inactive in assay [1], in [2], in assay [3], in [4], in [5] and in [6]. Moreover, the outcome in [7], in assay [8], in [9], in [11], in [12] and in [13] was inactive. For the same molecule, the outcome in assay [14], in assay [15] and in [16] was inactive. For the same molecule, in [10], the caspase-3 activation was -0.459%.

Take `CCCCCCCCCC(=O)O`: the molecule was classed as inactive in assay [1], in assay [2], in assay [3], in [4], in assay [5] and in assay [6]. Also, the molecule was called inactive in assay [7], in assay [8], in [9], in [11], in assay [12] and in assay [13]. For the same molecule, the outcome in assay [14], in [15] and in [16] was inactive. Moreover, the caspase-3 activation in [10] is -4.13%.

As for `O=C(O)c1cc2ccccc2c(Cc2c(O)c(C(=O)O)cc3ccccc23)c1O`, the result in assay [17] was inactive. For the same molecule, in assay [18], the Potency is greater than 9.22 µM. The activity change, negative = inhibition in assay [1] is 3.49% [at 11.4 µM]. In [19], the Potency result was “inactive”.

On to `COc1ccc2[nH]c(=O)c3c(c2c1)OC(C)(C)C=C3`, for which the Potency in [20] and in [18] was greater than 46 µM each time. Moreover, the result in assay [1] was inactive. Also, the Potency result in assay [19] is “inactive”.

In the case of `COC(C)=O`, the outcome in assay [1], in assay [2], in assay [3], in assay [4], in [5] and in assay [6] was inactive. For the same molecule, the outcome in assay [7], in assay [8], in assay [9], in assay [11], in assay [12] and in [13] was inactive. The molecule was classed as inactive in assay [14], in assay [15] and in [16]. Further, in assay [10], the caspase-3 activation is -0.555%.

`CN(C)Cc1ccccc1`: the molecule was called inactive in assay [1], in assay [2], in assay [3], in [4], in assay [5] and in assay [6]. Also, the result in assay [7], in assay [8], in assay [9], in assay [11], in assay [12] and in [13] was inactive. Besides, the molecule was classed as inactive in assay [14], in assay [15] and in [16]. The caspase-3 activation in [10] is 0.691%.

As for `CC(=O)C1=C(O)C=C2Oc3c(C(C)=O)c(O)c(C)c(O)c3[C@]2(C)C1=O`, the Potency in assay [20] and in assay [18] was greater than 46 µM in each case. In assay [1], the call was inactive. Also, the Potency entry in assay [19] is “inactive”.

Consider `Cc1ccc(OC[C@H](O)[C@H](C)NC(C)C)c2c1CCC2`, for which the call in [17] and in assay [1] was inactive. Moreover, the Potency in assay [20] and in assay [18] was greater than 46 µM each time. In addition, in [19], the Potency result was “inactive”.

Turning to `COC1=CC(=O)C[C@@H](C)[C@@]12Oc1c(Cl)c(OC)cc(OC)c1C2=O`, the Potency in assay [20] and in assay [18] was greater than 46 µM throughout. Moreover, the outcome in assay [1] was inactive.

As for `CCc1ccccc1OC[C@@H](O)CN[C@H]1CCCc2ccccc21`, the Potency in [20] and in assay [18] was greater than 46 µM each time. The molecule was called inactive in [1].

In the case of `C[C@]12CC[C@@H]3c4ccc(OS(=O)(=O)O)cc4CC[C@H]3[C@@H]1CCC2=O`, the molecule was called inactive in [17]. Further, the Potency in assay [20] was greater than 20.6 µM.

Turning to `O=C(O)CC(O)(CC(=O)O)C(=O)O`, the molecule was called inactive in assay [1], in assay [2], in [3], in assay [4], in [5] and in assay [6]. Moreover, the molecule was called inactive in assay [7], in assay [8], in [9], in assay [11], in assay [12] and in assay [13]. In addition, the call in [14], in [15] and in [16] was inactive. In addition, the caspase-3 activation in [10] is 101% (active).

With `CN(C)CCCn1cc(C2=C(c3c[nH]c4ccccc34)C(=O)NC2=O)c2ccccc21`, the Potency in assay [20] and in assay [18] was greater than 46 µM in each case.

`CC(C)CCNC(=O)[C@H](CC(C)C)NC(=O)[C@H]1O[C@@H]1C(=O)O`: the outcome in [17] was inactive. The Potency in [20] is greater than 20.6 µM.

As to `NCCCC(=O)O`, the Potency in [20] and in [18] was greater than 46 µM each time. Moreover, the outcome in [1] was inactive. Also, the Potency result in [19] is “inactive”.

Regarding `COc1cc(C[C@H]2C(=O)OC[C@@H]2Cc2ccc(OC)c(OC)c2)ccc1O`, the Potency is greater than 46 µM in assay [18] and 3.79 µM (active) in assay [19]. Moreover, in [1], the result was inactive.
